Experimental data published in PubChem BioAssay (NCI).
About 79,000 compounds went through this panel and 15% of them were active in at least one assay; those are over-represented in the sample as a whole. The source made the active and inactive calls. Cut-off read from the data, not from the text of the source: active = growth inhibition above about 70%; inactive = the rest.

Columns and labels:
[1] = NCI Yeast Anticancer Drug Screen. Data for the rad50 strain (AID 155);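 note: 0% = growth of vehicle-only cultures of the same strain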; details: S. cerevisiae rad50 strain growth inhibition, hits give high values
Procedure, shortened: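 Cells are treated with compound, grown, and their growth is then scored against vehicle-only cultures of the same repair-deficient yeast strain.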

[2] = NCI Yeast Anticancer Drug Screen. Data for the mec2-1 strain (AID 157); details: S. cerevisiae mec2-1 strain, hits give high values
Procedure, shortened: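 Cells of the genetically defined mec2-1 yeast strain are incubated with test compound. Inhibition of growth is calculated against vehicle-treated controls.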

[3] = NCI Yeast Anticancer Drug Screen. Data for the sgs1 mgt1 strain (AID 161);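 note: 0% = growth of cultures given vehicle only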; details: S. cerevisiae sgs1 mgt1 strain, hits give high values
Procedure, shortened: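 Read-out: growth inhibition vs vehicle controls. Cells: mutant yeast strain deficient in DNA damage repair.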

[4] = NCI Yeast Anticancer Drug Screen. Data for the cln2 rad14 strain (AID 165);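 note: 0% = growth equal to vehicle treated cultures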; details: S. cerevisiae cln2 rad14 strain, hits give high values
Procedure, shortened: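 The screen exposed genetically defined yeast (cln2 rad14) to test compounds and scored growth inhibition relative to vehicle-treated controls.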

[5] = NCI Yeast Anticancer Drug Screen. Data for the bub3 strain (AID 167); details: S. cerevisiae bub3 mutant strain, hits give high values
Procedure, shortened: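 Part of a panel of yeast mutants defective in DNA damage repair or cell cycle regulation. Each strain is grown with compound, and inhibition is calculated relative to solvent-treated cultures.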

[6] = NCI Yeast Anticancer Drug Screen. Data for the mlh1 rad18 strain (AID 175); details: S. cerevisiae mlh1 rad18 strain growth inhibition, hits give high values
Procedure, shortened: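 Compound-treated yeast growth, normalised to vehicle controls. Strain bears defined DNA repair mutations.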

[7] = at 5.0 µM (retest, dose inferred, filed as 0.5)
[8] = at 50.0 µM (retest, dose inferred, filed as 5.0)

Measured: growth inhibition

CCCc1cc2c(cc1COc1ccccc1C(=O)O)OCO2
inactive: [1]; [7] -1% | [1]; [8] 49% | [1]; at 50.0 µM 56.4% | [2]; [7] -4% | [2]; [8] 52% | [2]; at 50.0 µM 59.8% | [3]; [7] -7% | [3]; [8] 25% | [3]; at 50.0 µM 38.4% | [4]; [7] -2% | [4]; [8] 51% | [4]; at 50.0 µM 33.4% | [5]; [7] -6% | [5]; [8] 31% | [5]; at 50.0 µM 25.4% | [6]; [7] -2% | [6]; [8] 58% | [6]; at 50.0 µM 61.4%

CC1(C)CCN(CCOC(=O)C(c2ccccc2)C2C=CCCC2)C1 (configuration not stated)
inactive: [1]; [7] -3% | [1]; [8] 46% | [1]; at 50.0 µM 64.2% | [2]; [7] 25% | [2]; [8] 50% | [2]; at 50.0 µM 56.6% | [3]; [7] 29% | [3]; [8] 69% | [4]; [7] 3% | [4]; [8] 32% | [5]; [7] 4% | [5]; [8] 26% | [5]; at 50.0 µM 69.8% | [6]; [7] 38% | [6]; [8] 65% | [6]; at 50.0 µM 70%
active: [3]; at 50.0 µM 77% | [4]; at 50.0 µM 73.7%

Oc1ccc(C(O)(c2ccccc2)c2ccccc2)c2ccccc12
inactive: [1]; [7] 45% | [2]; [7] 12% | [3]; [7] 59% | [4]; [7] 28% | [4]; [8] 67% | [5]; [7] 7% | [5]; [8] 43% | [6]; [7] 20%
active: [1]; [8] 94% | [1]; at 50.0 µM 98.2% | [2]; [8] 98% | [2]; at 50.0 µM 97.9% | [3]; [8] 93% | [3]; at 50.0 µM 98.5% | [4]; at 50.0 µM 97.2% | [5]; at 50.0 µM 98% | [6]; [8] 96% | [6]; at 50.0 µM 97.5%

Nc1nc(-c2ccc3c(c2)Sc2ccccc2O3)cs1
inactive: [1]; [7] 18% | [1]; at 50.0 µM 67.6% | [2]; [7] 39% | [2]; at 50.0 µM 65.3% | [3]; [7] 57% | [4]; [7] 7% | [5]; [7] 11% | [6]; [7] 57%
active: [1]; [8] 99% | [2]; [8] 100% | [3]; [8] 99% | [3]; at 50.0 µM 91.3% | [4]; [8] 99% | [4]; at 50.0 µM 78.1% | [5]; [8] 99% | [5]; at 50.0 µM 86.7% | [6]; [8] 99% | [6]; at 50.0 µM 93.7%

COc1ccc(C(=O)C2OC2c2ccccc2)cc1 (configuration not stated)
inactive: [1]; [7] -2% | [1]; [8] 23% | [1]; at 50.0 µM 42.4% | [2]; [7] -6% | [2]; [8] 9% | [2]; at 50.0 µM 15.4% | [3]; [7] -1% | [3]; [8] 20% | [3]; at 50.0 µM 30% | [4]; [7] -32% | [4]; [8] 3% | [4]; at 50.0 µM 20.1% | [5]; [7] 3% | [5]; [8] 18% | [5]; at 50.0 µM 58.5% | [6]; [7] 7% | [6]; [8] 59% | [6]; at 50.0 µM 34.7%

COc1ccc(CCBr)cc1
inactive: [1]; [7] -1% | [1]; [8] -17% | [1]; at 50.0 µM 14.7% | [2]; [7] -23% | [2]; [8] -13% | [2]; at 50.0 µM 14% | [3]; [7] -15% | [3]; [8] -7% | [3]; at 50.0 µM 22.2% | [4]; [7] 17% | [4]; [8] -1% | [4]; at 50.0 µM 0.5% | [5]; [7] -17% | [5]; [8] -7% | [5]; at 50.0 µM 18.1% | [6]; [7] -27% | [6]; [8] -41% | [6]; at 50.0 µM 15.2%

c1ccc2c(c1)N=c1ccccc1=P21c2ccccc2Nc2ccccc21
active: [1]; [7] 89% | [1]; [8] 99% | [1]; at 50.0 µM 87.3% | [2]; [7] 93% | [2]; [8] 99% | [2]; at 50.0 µM 90.9% | [3]; [7] 84% | [3]; [8] 99% | [3]; at 50.0 µM 87.8% | [4]; [7] 85% | [4]; [8] 99% | [4]; at 50.0 µM 89.5% | [5]; [7] 97% | [5]; [8] 99% | [5]; at 50.0 µM 89.8% | [6]; [7] 92% | [6]; [8] 99% | [6]; at 50.0 µM 83.2%

CN1CCN(CCCCN2c3ccccc3Sc3ccc(C(=O)c4ccccc4)cc32)CC1
inactive: [1]; [7] 25% | [1]; [8] 27% | [2]; [7] 26% | [2]; [8] 34% | [2]; at 50.0 µM 22.8% | [3]; [7] 27% | [3]; [8] 2% | [4]; [7] 30% | [4]; [8] 18% | [4]; at 50.0 µM -9.8% | [5]; [7] 36% | [5]; [8] 25% | [5]; at 50.0 µM 22% | [6]; [7] 32% | [6]; [8] 37% | [6]; at 50.0 µM 60.2%
active: [1]; at 50.0 µM 75.6% | [3]; at 50.0 µM 87.2%

Cc1nn(-c2ccc(S(=O)(=O)[O-])cc2)c([O-])c1N=[N+](C)c1ccc(-c2ccc(N=Nc3ccc4c(S(=O)(=O)[O-])cc(S(=O)(=O)[O-])c(N)c4c3[O-])c([O-])c2)cc1[O-].[Cu+2].[Cu+2].[Na+]
inactive: [1]; [7] 6% | [1]; [8] -15% | [1]; at 50.0 µM -26.5% | [2]; [7] -3% | [2]; [8] -17% | [2]; at 50.0 µM 18.9% | [3]; [7] 6% | [3]; [8] -15% | [3]; at 50.0 µM -19.4% | [4]; [7] -7% | [4]; [8] -28% | [4]; at 50.0 µM 64.5% | [5]; [7] -9% | [5]; [8] -11% | [5]; at 50.0 µM -60.1% | [6]; [7] -9% | [6]; [8] -4% | [6]; at 50.0 µM 17.6%
